From PubChem BioAssay
HT1080NT lethal – kills 2HG-producing HT-1080-NT fibrosarcoma cells; HT-1080-NT fibrosarcoma viability, CellTiter-Glo ATP luminescence, 48 h; Potency, µM (titrated, usually from 46.1 µM), inactives show top-dose activity, negative = less viability, actives largely listed as cytotoxic; 360,000 tested, 1.6% active;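 note: NT is the 2HG producing partner of a matched IDH1 knockdown line; 0% = DMSO-treated cells and -100% = media-only wells without cells; nearly all actives have a fitted effect of over 55% in size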
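750 cells/well, RPMI + 5% FBS; 2 h settle, compound pin-transfer, 48 h at 37 degrees C. CellTiter-Glo 10 min RT, luminescence. Normalized to DMSO and media-only wells.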
TGFb inhibitor – TGF-b pathway inhibition; 410,000 tested, 1.2% active; Potency, µM (top dose mostly 46.1 µM), without a hit: top-dose activity, negative = inhibition, usual class: inhibitors; HepG2 CAGA-GFP TGF-b/SMAD3 reporter, GFP fluorescence, 18 h; TGF-beta stimulated, 500 pg/mL final; note: % is set by controls: 0 for no effect and ±100 for the full control effect; nearly all actives have a fitted effect of over 65% in size
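HEPG2 CAGA-GFP reporter cells (1000/well, DMEM with 1% FBS) received compounds, then recombinant TGF-beta at 500 pg/mL final for 18 hours at 37 degrees C. Per-cell GFP summed per well was normalised to unstimulated and stimulated DMSO controls before curve fitting.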
TDP1 cell noCPT – qHTS for Inhibitors of human tyrosyl-DNA phosphodiesterase 1 (TDP1): qHTS in cells in absence of CPT | DT40 Tdp1-/- hTDP1 cells, no CPT, ATP luminescence, 48 h | Potency, µM (titrated, usually from 46.2 µM), without a hit: at the top dose activity change, negative = growth inhibition, usual class: inhibitors | 420,000 tested, 15% active; note: % is set by controls: 0 for no effect and ±100 for the full control effect; nearly all actives have a fitted effect of over 55% in size
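Stably hTDP1-transfected Tdp1-null chicken DT40 cells were treated with library compounds minus camptothecin and grown for at least 48 hr at 37 °C, after which cellular ATP was quantified by luminescence.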
HT1080 IDH1KD tx – toxicity to HT-1080 IDH1 knockdown cells (counter line). HT-1080 IDH1 knockdown viability, ATP luminescence, 48 h. Potency, µM (doses to about 46.1 µM), inactives show at the top dose activity, negative = toxicity, most hits filed as cytotoxic. 360,000 tested, 2% active. AID 686971;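 note: 0% = DMSO wells and -100% = cell-free medium wells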
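Cytotoxicity counter-line: IDH1KD HT-1080, 48 h, CellTiter-Glo. Curves classed by r2, magnitude and activity.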
DT40 TDP1 CPT – DT40-hTDP1 cell growth loss with CPT; chicken DT40 Tdp1-/-;hTDP1 cells + 20 nM CPT, ATP luminescence, 48 h; 420,000 tested, 12% active; Potency, µM (titrated, usually from 46.2 µM), for inactives: at the highest dose activity change, negative = growth inhibition, hits mostly inhibitors; AID 686979; note: % is set by controls: 0 for no effect and ±100 for the full control effect; nearly all actives have a fitted effect of over 55% in size
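Chicken DT40 Tdp1-/- cells stably complemented with human TDP1 were seeded at 400 cells/well in medium containing 20 nM camptothecin, exposed to pin-transferred compounds, and grown at 37 °C for at least 48 hr. Viability was read as ATP luminescence.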
HepG2 viability – HepG2 cytotoxicity, counter-screen for TGF-b inhibitors | HepG2 CAGA-GFP viability, ATP luminescence, 18 h | Potency, µM (top dose mostly 46.1 µM), inactives show at the highest dose activity change, negative = cytotoxicity, actives largely listed as cytotoxic | 410,000 tested, 0.76% active | AID 588856
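HepG2 CAGA-GFP cells (1000/well, DMEM with 1% FBS) received compound, then TGF-beta at 500 pg/mL final, and were incubated 18 hours at 37 degrees C. Viability was read by CellTiter-Glo luminescence. Media-only wells were set as complete cell-killing and DMSO as no toxicity.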
* = called active by the depositor; u = inconclusive; x = no result shown; [ ] = remark or other dose. The list is not random: actives were taken first. Their share in the collection is about 17%. Calls come from the whole dose curve; as a rule, active = well fitted curve in the direction sought with a large enough effect; inconclusive = small, poorly fitted or top-dose-only effect, or another doubt; inactive = no such curve, though single readings can be large; an effect the other way counts as inactive or inconclusive. Potency is the fitted concentration of half-maximal effect.

SMILES	HT1080NT lethal	TGFb inhibitor	TDP1 cell noCPT	HT1080 IDH1KD tx	DT40 TDP1 CPT	HepG2 viability
CCOC(=O)C(=O)C1=C(N2CCOCC2)/C(=C\c2ccc(F)cc2)CC1	-13.1%	-5.7%	u	5.3%	-28.3%	-25.7%
CC(C)NC(=O)N(C)C[C@H]1Oc2c(NC(=O)Nc3ccc(C(F)(F)F)cc3)cccc2C(=O)N([C@H](C)CO)C[C@@H]1C	-8.0%	u	18.4µM*	-10.7%	u	-26.5%
Clc1nc2ccccc2cc1/C=N/Nc1nc2ccccc2[nH]1	u	-4.4%	14.6µM*	-5.7%	u	-16.5%
CCN(CC)S(=O)(=O)c1ccc(OC)c(NC(=O)OCc2ccccc2)c1	u	-13.9%	u	-11.5%	-3.2%	-42.7%
CC(C)CCNC(=O)C1CCN(c2nc3ccccc3o2)CC1	-9.0%	-13.7%	-17.4%	-28.7%	u	-23.8%
CN(Cc1cn[nH]c1-c1cc2ccccc2o1)CC1CCOCC1	-0.6%	-9.6%	-4.0%	-5.2%	-3.4%	-12.6%
O=C(OCc1ccccc1)N1CCC2CC1c1cc(-c3cc4ccccc4o3)ccc12 (stereo not drawn)	12.0%	6.0%	u	1.8%	u	-19.8%
COc1cccc(NC(=S)N2CCCN(Cc3ccc(F)cc3)C2)c1	0.0%	-18.9%	23.1µM*	u	-9.6%	6.9%
COc1ccc(-c2nc(CS(=O)(=O)CC(=O)NCCc3cc(OC)ccc3OC)c(C)o2)cc1	1.1%	-1.2%	23.1µM*	-14.4%	u	-16.0%
COc1cc(OC)c(C=CC(=O)c2ccccc2O)c(OC)c1	-10.8%	-1.0%	u	u	u	-11.8%
Cc1ccccc1CN1CCC(CNC(=O)C2CCCN(c3ncnc4c3nc3n4CCCCC3)C2)CC1 (stereo not drawn)	u	-0.7%	u	u	u	-3.1%
Cc1ccc(C2CC2c2n[nH]c(=S)n2-c2cccc(Cl)c2)cc1 (stereo not drawn)	-11.3%	u	23.1µM*	-14.9%	u	1.3%
CCOC(=O)CN1C(=O)N[C@@H](c2cccs2)C(C(=O)OC)=C1C	8.8%	u	u	1.1%	u	-21.2%
CC(C)c1cnc2c(c1SCC(=O)c1ccccc1)c(=O)n(C)c(=O)n2C	x	-8.1%	13µM*	x	u	-24.1%
COc1ccc(CCNC(=O)c2cnc3sc(N4CCOCC4)nn3c2=O)cc1	x	-3.0%	u	x	u	-11.8%
Cc1cc(NC(=O)c2cc(Cl)ccc2Cl)ccc1-c1cc2ccccc2oc1=O	x	-19.7%	u	x	-20.2%	-18.0%
COc1ccc(NS(=O)(=O)c2ccc(C(=O)N3CCCCCC3)cc2)cc1	18.4µM*	u	8.2µM*	-10.1%	10.3µM*	5.9%
O=C(C[N+]12CCCc3cccc(c31)CCC2)c1ccccc1	x	u	10µM*	x	u	-34.8%
O=C(C1=C[C@H](C2CCCCC2)C[C@H](OCCCCO)O1)N1CCN(Cc2ccc3c(c2)OCO3)CC1	-3.0%	-28.2%	18.4µM*	-4.7%	11.6µM*	-29.2%
O=C(OCC(=O)N1CCOCC1)c1cc(F)c(F)cc1Cl	8.0%	2.4%	3.6%	5.5%	3.2%	4.4%
Cc1cc(OC(C)C(=O)N(Cc2ccco2)Cc2ccco2)cc(C)c1Cl (stereo not drawn)	x	u	9.2µM*	x	14.6µM*	-70.3%
COc1oc(C(=O)NC2CCCCC2)c(-c2ccc(Cl)cc2)c1S(=O)(=O)c1ccccc1	u	0.0%	20.6µM*	u	u	-1.6%
COc1ccc(NC(=O)CCCCC(=O)Nc2ccc(OC)cc2OC)c(OC)c1	-5.0%	10.7%	-10.9%	-4.2%	-9.2%	-15.1%
O=S1(=O)CC(O)C(N=Nc2c(O)n(Cc3ccccc3)c3ccccc23)C1 (stereo not drawn)	-5.6%	9.6%	11.6µM*	-15.6%	16.4µM*	1.5%
CC(=O)Nc1ccc(Nc2cc(C)nc3c(-c4ccccc4)cnn23)cc1	14.6µM*	0.0%	16.4µM*	13µM*	u	-1.9%
SMILES	HT1080NT lethal	TGFb inhibitor	TDP1 cell noCPT	HT1080 IDH1KD tx	DT40 TDP1 CPT	HepG2 viability
O=C1N[C@@H](Cc2ccccc2)COC(=O)[C@@H](Cc2ccc(F)cc2)C/C=C\C[C@@H]1CC(=O)N(CCO)Cc1ccccc1	u	u	18.4µM*	u	23.1µM*	-39.4%
Cc1cccc(-c2nc(CSCC(=O)N3CCN(c4ccccc4)CC3)c(C)o2)c1	x	11.2µM*	u	x	u	-27.0%
O=C(O)c1ccccc1OC(C(=O)Nc1cc(Cl)cc(Cl)c1)c1ccccc1 (stereo not drawn)	u	-1.2%	25.9µM*	-0.1%	29.1µM*	0.7%
CCC(/C=C1\Sc2ccc(OC)cc2N1CC)=C\c1sc2ccc(OC)cc2[n+]1CCCS(=O)(=O)[O-]	-11.2%	-14.8%	1.84µM*	-6.6%	3.26µM*	-3.6%
COC(=O)c1cc(S(=O)(=O)NCc2cccc(OC)c2)cn1C	-0.2%	0.8%	-2.4%	5.2%	-28.9%	-1.2%
CC(Oc1ccccc1C(N)=O)C(=O)Nc1ccc(S(=O)(=O)N2CCCC2)cc1 (stereo not drawn)	-15.9%	5.5%	-28.5%	-12.3%	u	2.6%
CCNC(=S)NNC(=O)c1cc(-c2ccc(OCC)cc2)nc2ccccc12	3.55µM*	20.1%	4.47µM*	5.01µM*	5.01µM*	7.94µM*
CCC(C(=O)NCCCN1CC(C)CC(C)C1)n1nc(C)c2sc3ccccc3c2c1=O (stereo not drawn)	-9.5%	u	u	-1.6%	u	-29.5%
O=C(O)CCC(=O)Nc1ccccc1C(=O)NCc1ccccc1	21.8%	14.0%	-2.1%	29.5%	-0.2%	0.3%
Nc1nc(N)c(Br)c(Nc2ccc(Cl)c(Cl)c2)n1	-4.3%	-18.0%	u	u	u	-36.1%
CSc1cccc(Nc2cc(C(=O)NCCCN(Cc3ccccc3)C(C)C)c3ccccc3n2)c1	x	u	4.61µM*	x	5.8µM*	10µM*
COc1ccc(C)cc1NC(=O)c1c(C)oc2ncn(CC(C)C)c(=O)c12	x	-14.2%	23.1µM*	x	u	-22.6%
O=C(CC(=O)c1cc(Cl)ccc1O)c1ccccc1	u	u	4.61µM*	u	2.31µM*	11.2µM*
CCCNC(=O)COc1coc(CN2CCN(c3ccccc3OC)CC2)cc1=O	0.8%	-2.7%	-0.6%	-0.2%	2.6%	-0.6%
COC(=O)C1=C(C)N(CC2CC2)C(=NCc2cccc(C(F)(F)F)c2)N[C@H]1c1ccccc1	-19.5%	-12.8%	11.6µM*	-6.6%	10.3µM*	-50.6%
